Hits are enriched below; roughly 19% of the tested compounds scored in any of these assays.
HT1080 IDH1KD tx = HT-1080 IDH1 knockdown cell toxicity (counter line); HT-1080 IDH1 knockdown viability, ATP luminescence, 48 h; Potency, µM (doses to about 46.1 µM), without a hit: at the top dose activity, negative = toxicity, usual class: cytotoxic; 360,000 tested, 2% active;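 further: 0% = DMSO wells and -100% = cell-free medium wells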
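CellTiter-Glo luminescence after 48 h compound exposure at 37 degrees C of IDH1-knockdown HT-1080 cells in 5% FBS RPMI. %Activity scaled between DMSO wells and cell-free media wells, with curves fitted and assigned curve classes.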
KB-V1 MDR tox = kills drug-selected multidrug resistant KB-V1 cells; AID 1347076; KB-V1 MDR cells viability, CellTiter-Glo, 72 h; 400,000 tested, 3.4% active; Potency, µM (series often up to 46.1 µM), actives largely listed as cytotoxic; further: nearly all actives have a fitted effect of over 60% in size
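KB-V1 MDR subline cells in DMEM (phenol-red free, 10% FBS) exposed to compounds in qHTS concentration series for 72 h at 37 degrees C. Viability read by CellTiter-Glo luminescence; concentration-effect curves fitted after normalization and correction.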
HT1080NT lethal = kills 2HG-producing HT-1080-NT fibrosarcoma cells; HT-1080-NT fibrosarcoma viability, CellTiter-Glo ATP luminescence, 48 h; Potency, µM (doses to about 46.1 µM), for inactives: at the highest dose activity, negative = less viability, hits mostly cytotoxic; 360,000 tested, 1.6% active;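 further: NT is the 2HG producing partner of a matched IDH1 knockdown line; 0% = DMSO-treated cells and -100% = media-only wells without cells; nearly all actives have a fitted effect of over 55% in size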
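Compounds were tested in concentration-response format on HT-1080-NT cells for 48 hours at 37 degrees C. Cell viability came from CellTiter-Glo luminescence; curves were classified by r2, response magnitude and activity.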
TDP1 cell noCPT = qHTS for Inhibitors of human tyrosyl-DNA phosphodiesterase 1 (TDP1): qHTS in cells in absence of CPT | AID 686978, 2013 | DT40 Tdp1-/- hTDP1 cells, no CPT, ATP luminescence, 48 h | Potency, µM (doses to about 46.2 µM), inactives show at the highest dose activity change, negative = growth inhibition, usual class: inhibitors | 420,000 tested, 15% active; further: nearly all actives have a fitted effect of over 55% in size
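Cells were dispensed at 400 per well, compounds added by pin tool, plates incubated ≥48 hr at 37 °C, then CellTiter-Glo added for 30 min at room temperature before luminescence reading. Line: DT40 Tdp1-/- complemented with hTDP1; camptothecin omitted.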
KB-3-1 tox = kills parental KB-3-1 adenocarcinoma cells. KB-3-1 viability, CellTiter-Glo ATP luminescence, 72 h. Potency, µM (titrated, usually from 46.1 µM), hits mostly cytotoxic. 400,000 tested, 1.4% active. AID 1347075; further: nearly all actives have a fitted effect of over 60% in size
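Parental KB-3-1 adenocarcinoma cells in phenol-red-free DMEM with 10% FBS were pin-treated with compounds at several concentrations, incubated 72 h at 37 °C, and viability read by CellTiter-Glo luminescence; concentration-effect curves were fitted after normalization.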
DT40 TDP1 CPT = DT40-hTDP1 cell growth loss with CPT; Potency, µM (top dose mostly 46.2 µM), for inactives: top-dose activity change, negative = growth inhibition, usual class: inhibitors; 420,000 tested, 12% active; chicken DT40 Tdp1-/-;hTDP1 cells + 20 nM CPT, ATP luminescence, 48 h; further: nearly all actives have a fitted effect of over 55% in size
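Chicken DT40 Tdp1-/- cells complemented with human TDP1, 400 cells/well, exposed to compounds plus 20 nM camptothecin for at least 48 h at 37 C; viability read as ATP content by CellTiter-Glo luminescence.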
* = called active by the depositor; i = inactive; u = inconclusive; x = no result shown. The call rests on the fitted dose curve; in most records, active means well fitted curve in the direction sought with a large enough effect; inconclusive means small, poorly fitted or top-dose-only effect, or another doubt; inactive means no such curve, though single readings can be large; an effect the other way counts as inactive or inconclusive. Unless noted, on the % scale 0 is the no-effect control and ±100 the full control effect; potency means the concentration at half of the fitted maximal effect.

SMILES	HT1080 IDH1KD tx	KB-V1 MDR tox	HT1080NT lethal	TDP1 cell noCPT	KB-3-1 tox	DT40 TDP1 CPT
Cc1ccc(-c2nc3cc(NC(=O)c4cc(Br)ccc4Cl)ccc3o2)cc1	x	i	x	4.61µM*	i	5.8µM*
CCOC(=O)Cn1c(=N)n(CCOc2ccc3ccccc3c2)c2ccccc21	u	i	u	u	i	17.8µM*
CC(NCc1ccc(OCc2ccc(Cl)cc2)cc1)C(O)c1ccccc1 (centres undefined)	18.4µM*	u	23.1µM*	u	u	14.6µM*
Cc1cc2ccccc2n1CCNC(=O)c1ccc(Br)cc1	x	i	x	20.6µM*	i	u
COc1cc(NC(=O)c2ccc(C)c(Cl)c2)ccc1NC(=O)c1cc2ccccc2o1	x	i	x	u	i	u
CCN1C(=O)[C@H]2[C@@H](c3ccc(-c4cccc(Cl)c4)c(OC)c3)N[C@@](C)(C(=O)OC)[C@H]2C1=O	-4.1%	i	-0.5%	u	u	13µM*
Cc1ccc(-c2nc(CSCC(=O)N3CCOCC3)c(C)o2)cc1	-6.4%	i	-2.7%	-15.7%	i	-2.6%
CC(OC(=O)c1nc(-c2ccccc2)n(-c2ccccc2)n1)C(=O)Nc1cc(Cl)cc(Cl)c1 (centres undefined)	1.8%	i	3.0%	-11.3%	i	-8.7%
Cc1nn(-c2nnc(NCc3ccccc3)nn2)c(C)c1Br	10.6%	20.6µM*	-1.7%	-29.9%	8.2µM*	u
O=C(Nc1ccc(-n2nncc2-c2ccccc2)cc1)c1ccccc1	x	i	x	-25.2%	i	6.9%
O=C(c1ccc(CS(=O)(=O)c2ccc(Br)cc2)o1)N1CCN(c2ccc(F)cc2)CC1	-0.2%	i	11.8%	23.1µM*	u	u
O=C(NCc1ccc2c(c1)OCO2)C1CC(=O)N(CCc2ccc(F)cc2)C1 (centres undefined)	21.0%	i	3.9%	2.4%	i	2.5%
CCCCc1c(-c2ccccc2OC)ncn1CCc1ccccc1	20.6µM*	11.6µM*	18.4µM*	u	u	20.6µM*
O=C(CCNC(=O)c1ccc(Cl)cc1)Nc1cc(C(F)(F)F)ccc1N1CCOCC1	-5.6%	u	-15.2%	23.1µM*	i	25.9µM*
CC(O)[C@H]1CNCCN1CC1(c2ccccc2)CC1 (some centres undefined)	15.4%	u	9.1%	0.5%	i	6.7%
Fc1cccc(-c2nnn3c2nc(NCCc2ccccc2)c2ccccc23)c1	x	u	x	-13.9%	i	5.1%
O=C(c1cc(C2CCCCN2S(=O)(=O)Cc2ccccc2)on1)N1CCOCC1 (centres undefined)	3.5%	i	u	-8.2%	i	-17.7%
CCn1c(=N)n(CC(=O)c2ccco2)c2ccccc21	-2.3%	u	-1.9%	u	u	13µM*
COc1ccc(C2C(Oc3ccccc3)C(=O)N2c2cc(C)ccc2C)cc1OC (centres undefined)	2.0%	6.51µM*	1.8%	-3.9%	i	-0.1%
O=C(CSc1nnc(Cn2nnc3ccccc32)o1)N(Cc1ccc(F)cc1)c1ccccc1	u	u	0.282µM*	7.08µM*	5.17µM*	7.31µM*
C(=NOCc1ccccc1)c1cccnc1	12.4%	i	16.4%	-26.0%	i	9.4%
CC(OC(=O)c1nc(Cl)ccc1Cl)C(=O)NCc1ccccc1 (centres undefined)	3.8%	i	1.3%	-10.3%	i	7.3%
CCOc1ccc2[nH]c(=O)c(C(c3nnnn3C3CCCCC3)N3CCN(C)CC3)cc2c1 (centres undefined)	-11.2%	i	-6.7%	-14.8%	i	u
